# According to ChEMBL document CHEMBL1157539, “Thousands of chemical starting points for antimalarial lead identification” (Nature, 2010):
# What was measured:
# Format in all cases: functional
# Plasmodium falciparum [1] = assay: GSK_TCMDC: Inhibition of Plasmodium falciparum 3D7 in whole red blood cells, using parasite LDH activity as an index of growth. Test compounds present at 2uM
# Plasmodium falciparum [2] = assay: GSK_TCMDC: Inhibition of Plasmodium falciparum Dd2 in whole red blood cells, using parasite LDH activity as an index of growth. Test compounds present at 2uM
# HepG2 = assay: GSK_TCMDC: Percent inhibition of human HepG2 cell line. Test compounds present at 10uM.
Structure (SMILES),Inhibition (Plasmodium falciparum [1]),Inhibition (Plasmodium falciparum [2]),Inhibition (HepG2)
CCOc1ccc(C(=O)Nc2cc(Br)c3c(c2)CNCC3)cc1Br.Cl,96%,21%,18%
O=C(C=Cc1cccs1)Nc1ccc(-c2nc3ccccc3[nH]2)cc1,83%,3%,0%
CCOC(=O)c1nc(-c2ccccc2)[nH]c1-n1nc(C)cc1C,92%,9%,7%
O=C(Nc1ccc(Cl)cc1)c1cccc2nc(C(F)(F)F)[nH]c12,93%,98%,84%
COc1cc(C)ccc1N1CCN(CCCCNC(=O)c2ccc(NC(=O)c3ccc(Cl)cc3)cc2)CC1,99%,31%,30%
C[C@@H](N/C(=N\c1ccc(-c2ccccc2)cc1)Nc1ccc(C#N)cc1O)c1ccc(Br)cc1,99%,95%,9%
COc1ccc2c(NN=Cc3ccc(F)cc3)ccnc2c1,100%,99%,14%
Cl.N=C(N)Nc1ccc(OCCCCCOc2ccc(NC(=N)N)cc2Br)c(Br)c1,92%,95%,27%
NC(=O)c1cc2nc(Nc3ccc(F)cc3)nc(NC3CCC3)c2[nH]1.O=CO,100%,100%,0%
CC(CN(C)C)C(=O)Nc1cccc(-c2ccc(-c3nc4ccccc4[nH]3)cc2)c1 (stereo not given),98%,25%,1%
COc1ccc2nccc(NCC3(O)CCC(NCc4ccc5c(n4)NC(=O)CS5)CC3)c2n1.Cl (stereo not given),100%,23%,16%
O=C(N[C@@H](CC1CCCCC1)C(=O)NC1CCCCC1)c1ccc(O)c(-c2cccc(C(F)(F)F)c2)c1,100%,95%,0%
CN(C)CCC1CCN(CCS(=O)(=O)c2cccc(Nc3ccc(-c4ccsc4)cn3)c2)CC1,97%,6%,49%
COc1ccc2ncc(F)c(CCN3C[C@H](CNCc4cc(C#N)c5c(c4)OCCO5)[C@H](O)C3)c2n1.Cl,100%,64%,7%
CN1CCCC(CN2CCN(Cc3cccc(-c4ccc(-c5nc6cc(C(F)(F)F)ccc6[nH]5)cc4)c3)CC2)C1.O=C(O)C(F)(F)F (stereo not given),99%,96%,100%
Cl.N#Cc1ccc2c(c1)CCN(CCC1CCC(NC(=O)/C=C/c3cccc4cc[nH]c34)CC1)CC2 (stereo not given),89%,29%,22%
COc1cc(NC(=O)c2sc(-c3ccc(Cl)cc3)cc2Cl)ccc1OCCN1CCCC1.O=C(O)/C=C\C(=O)O,93%,21%,72%
Cc1cccc2nc(-c3cccc(-c4cccc(CNCCc5cccn5C)c4)c3)[nH]c12.O=C(O)C(F)(F)F,91%,49%,4%
FC(F)(F)c1ccc2[nH]c(-c3ccc(-c4ccc(CNCC5CCCO5)cc4)s3)nc2c1.O=C(O)C(F)(F)F (stereo not given),100%,98%,47%
O=C(NC1CCCCC1)N(CCCn1ccnc1)Cc1csc(-c2ccc(CNCc3ccccc3)cc2)n1.O=C(O)C(F)(F)F,97%,48%,5%

Structure (SMILES),Inhibition (Plasmodium falciparum [1]),Inhibition (Plasmodium falciparum [2]),Inhibition (HepG2)
c1ccc(-c2nc(NC3CCCCC3)cc(C3CC3)n2)nc1,97%,76%,35%
CO/C(=C\C=C\c1cc2cc(Cl)c(Cl)cc2[nH]1)C(=O)NCCCN1CCN(c2cccc(CCO)c2)CC1,100%,32%,61%
COc1ccc(/C=C/C(=O)NCCCCCN2CCC(c3c[nH]c4ccccc34)CC2)cc1O,91%,1%,9%
O=C(Nc1ccc(OC2CCN(Cc3ccsc3)CC2)c(Cl)c1)c1ccc(F)cc1.O=C(O)C(F)(F)F,98%,83%,31%
O=C(Nc1ccc(S(=O)(=O)N2CCCCC2)cc1)c1cc(-c2cc(Cl)ccc2O)n[nH]1,97%,87%,36%
CC(C)COc1ccc(Cl)cc1Cc1ccc(-c2nc3cc(CCN(C)C)ccc3[nH]2)o1.Cl,92%,7%,10%
Cc1cccc(CN2CCCN(Cc3ccc(C(=O)Nc4ccc(C(C)(C)C)cc4)cc3)CC2)c1.O=C(O)C(F)(F)F,97%,4%,57%
CN1C(=CC(=O)NC(=O)c2ccccc2)C(C)(C)c2ccccc21,93%,89%,0%
Nc1ncc(-c2ccsc2)c2ccc(-c3ccc4cn[nH]c4c3)cc12,95%,41%,18%
O=C(Nc1ccc([N+](=O)[O-])cc1Cl)c1cc2ccccc2cc1O,94%,28%,6%
CCN(CC)CCN(Cc1ccc(-c2ccc(C(F)(F)F)cc2)cc1)C(=O)Cn1c(CCC2CCCCC2)nc(=O)c2ccccc21.O=C(O)C(O)C(O)C(=O)O,87%,25%,32%
CCOc1cc(C(=O)NC2CCN(Cc3ccccc3)CC2)ccc1-c1nc2cc(Cl)c(F)cc2[nH]1,100%,51%,13%
Cc1cc(NC(=O)c2cccs2)ccc1OC1CCN(Cc2ccc(F)cc2)CC1.O=C(O)C(F)(F)F,94%,92%,7%
Nc1ncc(OC2CCCCC2)c(N)n1,94%,0%,0%
S=C(NCCCCCN1CCC(c2c[nH]c3ccccc23)CC1)Nc1ccc(Cl)c(Cl)c1,100%,31%,89%
Cc1cc(Nc2ccc(Cl)cc2)n2nc(C(F)(F)F)nc2n1,97%,95%,5%
CCOc1cc(Cc2cnc(N)nc2N)cc(OCC)c1O,89%,0%,6%
Cc1cc(Nc2c(C(N)=O)cnc3cc(-c4ccoc4)ccc23)ccc1N1CCN(C)CC1.Cl,100%,100%,7%
N#Cc1ccc(N/C(=N\c2ccc(-c3ccccc3)cc2)NCc2cccnc2)c(O)c1,100%,46%,2%
Cc1nnc2sc(-c3cccc(NC(=O)c4ccc(N5CCCCC5)c([N+](=O)[O-])c4)c3)nn12,87%,20%,3%

Structure (SMILES),Inhibition (Plasmodium falciparum [1]),Inhibition (Plasmodium falciparum [2]),Inhibition (HepG2)
CCOc1cc(C(=O)N[C@@H](Cc2ccccc2)[C@H](O)CNCc2cc(OC)cc(OC)c2)cc(N2CCCC2=O)c1.Cl,94%,63%,0%
CCCC[C@@H](C(=O)NCCc1ccc(Cl)cc1)N1C(=O)CCC1C(=O)Nc1ccc(Cl)c(Cl)c1 (stereo not given in full),95%,2%,4%
O=C(c1cc(C(=O)Nc2ccccc2)c(=O)n(-c2ccccc2)c1)c1cc(Cl)ccc1O,100%,95%,9%
Cc1ccc(CNC(=O)[C@H](Cc2ccccc2)Nc2cc(C)nc(NCCc3ccc(F)cc3)n2)cc1.O=C(O)C(F)(F)F,98%,22%,10%
O=C(Nc1ccc(-c2csc(-c3nc4ccccc4[nH]3)c2)cc1)Nc1ccc(F)c(F)c1F,100%,64%,67%
Cc1nnc2c(NC(=O)NC3CCCC3)cc3ccc(-c4cccc(CN5CCN(C)CC5)c4)cc3n12,91%,68%,54%
CCN(CC)CCN(Cc1ccc(-c2ccc(C(F)(F)F)cc2)cc1)C(=O)CN1C(CCc2cccc(F)c2F)=NS(=O)(=O)c2ccccc21,100%,49%,36%
Cc1ccc(C(=O)Nc2ccc(F)cc2)cc1-c1nc(NC2CC(C)(C)NC(C)(C)C2)nc2c1ccc(=O)n2-c1c(F)cccc1F,89%,96%,16%
CCCCCNc1nc(Nc2ccccc2C)nc2ccccc12.Cl,100%,30%,5%
Nc1nc(N)c2c(ccn2Cc2cc3c(cc2Cl)OCO3)n1,98%,11%,67%
COc1cc(NC(=O)N2CCOC(CCN3CCC4(CCc5ccccc54)CC3)(c3ccc(Cl)c(Cl)c3)C2)cc(OC)c1OC (stereo not given),94%,67%,17%
COc1cc(C(=O)Nc2cccc(-c3cn4ccc(C)cc4n3)c2)cc(OC)c1OC,97%,83%,0%
O=C(/C=C/c1ccc(Cl)c(Cl)c1)NCCCCCN1CCC(NC(=O)Nc2cc(F)cc(F)c2)CC1,100%,6%,80%
Cl.N=C(N)c1ccc(NC(=O)Cc2nc3cc(C(=N)N)ccc3[nH]2)cc1,87%,81%,4%
O=C(Nc1ccc2c(c1)CCC2)c1cccc(CN2CCCN(Cc3cccc(O)c3)CC2)c1.O=C(O)C(F)(F)F,91%,20%,10%
O=C(NCCN1Cc2ccccc2C1=O)c1ccc(Oc2ccc(C(=O)NCCN3Cc4ccccc4C3=O)cc2)cc1,99%,95%,27%
COc1ccccc1CCN(C)CCN1CCC(NC(=O)c2ccc(-c3ccc(C(F)(F)F)cc3)cc2)CC1,92%,15%,46%
CC1(C)N=C(NC(=O)Nc2ccc([N+](=O)[O-])cc2)N=C(N)N1OCc1cccc2ccccc12,97%,21%,35%
Cc1cc2[nH]c(-c3ccc(C(=O)NCCCN4CCN(c5cccc(Cl)c5)CC4)s3)nc2cc1Cl,100%,93%,7%
COc1ccc(CCNCC(O)COc2nccc3c(S(=O)(=O)N4CCCNCC4)cccc23)cc1OC.Cl (stereo not given),96%,0%,59%
